Experimental data from PubChem BioAssay.
Results with a measured potency or affinity are listed apart. Calls of active or inactive are those of the source.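 How the source made its calls: active means a fitted half-maximal concentration no higher than twice the top valid tested dose, with signal falling as cells die; inconclusive means flat curve between -70% and -30%, or poor fit; inactive means the rest, including signal rising instead of falling.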

assay: viability loss in HeLa cells – cell-based, ATP luminescence, cherry-pick samples, cytotoxicity control, dose response (AID 687004); settings: ATP luminescence (CellTiter-Glo), 48 h; series mostly up to 26 µM; activity change, negative = cytotoxicity: at the top concentration;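 further: 0% = neutral control median and -100% = staurosporine 10 µM control median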

SMILES | activity change, negative = cytotoxicity
COc1cccc(S(=O)(=O)Nc2ccc3c(c2)[C@H]2C[C@H](CC(=O)N(C)C)O[C@@H](CO)[C@H]2O3)c1 | 2.49% (inactive)
C[C@H]1CN([C@@H](C)CO)C(=O)Cc2cc(NS(C)(=O)=O)ccc2O[C@@H]1CN(C)Cc1ccc(Cl)c(Cl)c1 | -9.91% (inactive)
COc1ccc(NC(=S)NCc2ccc(Cl)cc2)c(OC)c1 | -0.895% (inactive)
C[C@H]1CN([C@@H](C)CO)C(=O)c2cc(-c3ccc(F)cc3)cnc2O[C@@H]1CN(C)CC1CCCCC1 | 3.19% (inactive)
Cc1ccc(NC(=O)N2CCCC2C(=O)Nc2c(C)cc(C)cc2C)cc1 (stereo unspecified) | 0.927% (inactive)
C[C@H](CO)N1C[C@H](C)[C@@H](CN(C)CC2CCOCC2)Oc2ncc(C#Cc3ccc(F)cc3)cc2C1=O | 1.66% (inactive)
COc1ccccc1CNC(=S)NCc1ccc(Cl)cc1 | 3.47% (inactive)
O=C(CSc1ncnc2c1cnn2-c1ccccc1)Nc1ccc2c(c1)OCO2 | 9.33% (inactive)
C[C@H]1CN([C@@H](C)CO)C(=O)c2cccc(NS(=O)(=O)c3ccc(Cl)cc3)c2O[C@@H]1CN(C)CC1CC1 | 13.2% (inactive)
C[C@H]1CN([C@@H](C)CO)C(=O)c2ccccc2-c2ccccc2CO[C@H]1CN(C)S(=O)(=O)c1cccc(C#N)c1 | 46.8% (inactive)
O=C(NC1CCCCC1)N[C@H]1C=C[C@@H](CC(=O)N2CCOCC2)O[C@@H]1CO | -15.7% (inactive)
Cc1noc(C)c1S(=O)(=O)Nc1ccc2c(c1)CC(=O)N([C@H](C)CO)C[C@H](C)[C@@H](CN(C)S(=O)(=O)c1cn(C)cn1)O2 | 8.74% (inactive)
C[C@H](CO)N1C[C@H](C)[C@@H](CN(C)Cc2ccc(-c3ccccc3)cc2)Oc2ccc(NC(=O)Nc3ccc(C(F)(F)F)cc3)cc2C1=O | 3.05% (inactive)
C[C@@H]1CN([C@@H](C)CO)C(=O)Cc2cc(NC(=O)c3ccncc3)ccc2O[C@H]1CN(C)Cc1ccncc1 | 8.25% (inactive)
CCN(Cc1ccccc1)C(=O)COc1ccccc1 | 13.7% (inactive)
N#Cc1ccc(C23CC4(C2)[C@H](CN(Cc2ccc(C(F)(F)F)cc2)[C@@H]4c2ccccc2)C3c2ccc(C(F)(F)F)cc2)cc1 (stereo partly specified) | 4.62% (inactive)
CC(C)NC(=O)N[C@H]1CC[C@@H](CCNC(=O)C2CC2)O[C@H]1CO | 4.1% (inactive)
Cc1ccc(S(=O)(=O)N[C@H]2C=C[C@@H](CC(=O)N3CCC(Cc4ccccc4)CC3)O[C@H]2CO)cc1 | 13.1% (inactive)
CCCNC(C)C(=O)Nc1ccccc1C (stereo unspecified) | 10.7% (inactive)
O=C(Cc1ccccc1)N[C@H]1C=C[C@@H](CC(=O)N2CCOCC2)O[C@@H]1CO | -32.4% (inactive)
CCNC(=O)C[C@H]1CC[C@H](NC(=O)NC2CCCCC2)[C@@H](CO)O1 | 4.75% (inactive)
S=C(Nc1ccc(Cl)cc1Cl)Nc1ccccc1Oc1ccccc1 | 1.39% (inactive)
Cc1noc(C)c1NC(=O)N(C)C[C@H]1OCCCC[C@H](C)Oc2ccc(NC(=O)NC(C)C)cc2C(=O)N([C@@H](C)CO)C[C@@H]1C | 8.32% [at 23.5 µM] (inactive)
C[C@H](O)C#Cc1ccc2c(c1)O[C@H](CN(C)Cc1ccncc1)[C@H](C)CN([C@H](C)CO)S2(=O)=O | 24.2% (inactive)
Cc1ccccc1NC(=O)C(=O)NCCCN1CCCC1=O | -6.28% (inactive)
COCC(=O)NC[C@H]1N[C@H](CO)[C@H]1c1ccc(C2=CCCC2)cc1 | 9.9% (inactive)
